Experimental findings from PMC4081100, “A DNA-binding-site landscape and regulatory network analysis for NAC transcription factors in Arabidopsis thaliana” are described below.

Holding throughout (experiment): universal protein binding microarray (PBM); transcription factors of Arabidopsis thaliana; high values mean tight binding
Conditions in all cases: protein: recombinant; tags: GST; chain copies: 2; dsDNA, one strand shown

The target in experiment [1] is T1, GST-ANAC092(1-176) (Arabidopsis thaliana, UniProt Q9FKA0 1-176).
T1 sequence: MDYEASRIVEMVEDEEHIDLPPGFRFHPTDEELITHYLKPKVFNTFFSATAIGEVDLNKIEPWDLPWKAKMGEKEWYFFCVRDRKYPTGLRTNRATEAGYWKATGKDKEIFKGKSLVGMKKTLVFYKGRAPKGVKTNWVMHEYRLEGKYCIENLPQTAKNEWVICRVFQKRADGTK
Summed up: (§1)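 Binding is expressed as the normalised enrichment score (E-score). Proteins carrying a GST tag, whether NAC-domain, full-length or DNA-binding-domain forms, were induced in cells, and zinc acetate was added for zinc-finger proteins. After purification on glutathione–Sepharose 4B and quantification by A280 or anti-GST western blot, each was applied in duplicate at 200 to 500 nM final to custom all-10-mer Agilent 4 × 180K arrays made double-stranded by primer extension. Gapped and ungapped 8-mers were scored.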

In experiment [2] the target is T2, GST-ANAC019 NAC domain (Arabidopsis thaliana, UniProt Q9C932 14-162).
T2 sequence: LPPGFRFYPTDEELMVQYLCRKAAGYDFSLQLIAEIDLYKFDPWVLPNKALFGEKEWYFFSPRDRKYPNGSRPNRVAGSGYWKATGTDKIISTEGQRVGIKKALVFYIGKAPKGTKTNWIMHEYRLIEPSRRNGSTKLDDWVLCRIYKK
In outline: as §1

For experiment [3], the target named is T3, GST-ANAC055(1-171) (Arabidopsis thaliana, UniProt Q9LDY8 1-171).
T3 sequence: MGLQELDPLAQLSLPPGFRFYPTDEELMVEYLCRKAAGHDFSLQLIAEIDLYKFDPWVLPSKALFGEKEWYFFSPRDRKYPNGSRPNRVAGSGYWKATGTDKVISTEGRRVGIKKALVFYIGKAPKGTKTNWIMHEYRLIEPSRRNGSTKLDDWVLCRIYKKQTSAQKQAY
Summed up: as §1

The target of experiment [4] is T4, GST-ATAF1 NAC domain (Arabidopsis thaliana, UniProt Q39013 7-158).
T4 sequence: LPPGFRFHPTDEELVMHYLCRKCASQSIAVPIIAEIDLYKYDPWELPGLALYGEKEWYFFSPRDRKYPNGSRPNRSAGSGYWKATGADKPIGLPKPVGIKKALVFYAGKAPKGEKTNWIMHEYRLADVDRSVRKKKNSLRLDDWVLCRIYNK
Summed up:
as §1

Experiment [5] has as its target T5, GST-ANAC092(1-285) full length (Arabidopsis thaliana, UniProt Q9FKA0 1-285).
T5 sequence: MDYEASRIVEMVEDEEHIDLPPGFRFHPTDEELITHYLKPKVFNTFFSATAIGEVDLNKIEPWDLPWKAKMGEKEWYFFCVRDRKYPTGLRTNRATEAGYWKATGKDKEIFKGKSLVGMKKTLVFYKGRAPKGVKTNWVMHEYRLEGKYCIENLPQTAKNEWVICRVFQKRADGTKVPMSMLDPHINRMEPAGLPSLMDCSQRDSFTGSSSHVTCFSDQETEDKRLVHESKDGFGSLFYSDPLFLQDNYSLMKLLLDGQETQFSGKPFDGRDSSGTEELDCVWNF
In outline:
as §1

Experiment [6] addresses T6, GST-NAP(1-166) (Arabidopsis thaliana, UniProt O49255 1-166).
T6 sequence: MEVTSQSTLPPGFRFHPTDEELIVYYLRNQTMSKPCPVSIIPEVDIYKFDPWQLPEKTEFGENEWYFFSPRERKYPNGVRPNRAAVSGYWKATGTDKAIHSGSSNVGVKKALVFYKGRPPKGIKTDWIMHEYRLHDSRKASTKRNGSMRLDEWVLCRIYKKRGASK
In outline:
as §1

Experiment [7] deals with T7, GST-NST2(1-184) (Arabidopsis thaliana, UniProt Q9M274 1-184).
T7 sequence: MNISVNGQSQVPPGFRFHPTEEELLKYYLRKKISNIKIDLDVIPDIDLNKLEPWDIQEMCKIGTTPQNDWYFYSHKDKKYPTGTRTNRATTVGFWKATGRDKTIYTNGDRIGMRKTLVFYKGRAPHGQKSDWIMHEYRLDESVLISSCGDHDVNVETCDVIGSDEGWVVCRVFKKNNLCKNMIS
Summed up: as §1

The target in experiment [8] is T8, GST-SND1(1-203) (Arabidopsis thaliana, UniProt Q9LPI7 1-203).
T8 sequence: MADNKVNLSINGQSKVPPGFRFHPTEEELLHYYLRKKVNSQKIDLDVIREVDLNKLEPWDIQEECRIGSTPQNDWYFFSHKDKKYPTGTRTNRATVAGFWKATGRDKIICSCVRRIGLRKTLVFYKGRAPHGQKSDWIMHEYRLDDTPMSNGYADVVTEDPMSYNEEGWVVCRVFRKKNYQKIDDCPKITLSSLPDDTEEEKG
Summed up: as §1

In experiment [9] the target is T9, GST-VND3 NAC domain (Arabidopsis thaliana, UniProt Q9FH59 12-162).
T9 sequence: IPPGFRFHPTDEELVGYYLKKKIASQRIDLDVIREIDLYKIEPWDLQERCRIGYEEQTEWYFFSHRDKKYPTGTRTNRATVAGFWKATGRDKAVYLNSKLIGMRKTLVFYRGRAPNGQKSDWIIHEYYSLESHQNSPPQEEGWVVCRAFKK
Summed up:
as §1

Experiment [10] concerns the target T10, GST-VND7 NAC domain (Arabidopsis thaliana, UniProt Q9C8W9 9-158).
T10 sequence: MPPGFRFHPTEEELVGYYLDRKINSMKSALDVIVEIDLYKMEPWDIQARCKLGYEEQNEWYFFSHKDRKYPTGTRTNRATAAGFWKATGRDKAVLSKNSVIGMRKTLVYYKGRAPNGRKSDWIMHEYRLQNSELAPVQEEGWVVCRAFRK
Summed up: as §1

The target of experiment [11] is GST-NTL6(1-168) (Arabidopsis thaliana, UniProt Q9SCK6 1-168). Summed up: as §1
GST-NTL6(1-168), sequence (Q9SCK6 1-168): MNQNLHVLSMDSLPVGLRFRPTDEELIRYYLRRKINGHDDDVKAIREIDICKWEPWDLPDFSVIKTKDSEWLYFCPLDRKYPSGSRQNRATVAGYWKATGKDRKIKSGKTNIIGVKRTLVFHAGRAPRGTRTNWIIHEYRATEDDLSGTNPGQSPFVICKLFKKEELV

In the case of GCACGTTA, the binding signal in [1] was found to be 0.433 E-score; in [2], 0.153 E-score; in experiment [3], 0.205 E-score; in experiment [4] it was 0.226 E-score; in [5], 0.464 E-score; in experiment [6], 0.222 E-score. Also, the binding signal in experiment [7] was 0.234 E-score; in [8] it was 0.369 E-score; in experiment [9] it was 0.217 E-score; in experiment [10], 0.246 E-score.

In the case of AGCGTGTA, the binding signal in experiment [1] came to 0.418 E-score; in experiment [2] it was 0.0634 E-score; in [3], 0.112 E-score; in experiment [4], 0.136 E-score; in [5], 0.436 E-score; in [6], 0.198 E-score. Also, the binding signal in [7] was 0.22 E-score; in experiment [8] it was 0.274 E-score; in experiment [9], 0.129 E-score; in experiment [10] it was 0.163 E-score.

Regarding TGGCGTAA, the binding signal in [1] was found to be 0.44 E-score; in experiment [2], 0.0928 E-score; in experiment [3] it was 0.127 E-score; in [4] it was 0.16 E-score; in experiment [5] it was 0.439 E-score; in experiment [6], 0.101 E-score. Further, the binding signal in [7] came out at 0.346 E-score; in experiment [8], 0.482 E-score; in experiment [9], 0.191 E-score; in experiment [10], 0.246 E-score.

For the sequence TCACGGCA, the binding signal in experiment [1] is 0.398 E-score; in [2], 0.473 E-score; in experiment [3] it was 0.438 E-score; in experiment [4], 0.385 E-score; in experiment [5], 0.429 E-score; in [6], 0.344 E-score. Further, the binding signal in experiment [7] was found to be 0.177 E-score; in [8] it was 0.16 E-score; in [9], 0.45 E-score; in [10], 0.456 E-score.

As for ACGTACGC, the binding signal was 0.212 E-score in experiment [1]; 0.202 E-score in experiment [2]; 0.16 E-score in experiment [3]; 0.26 E-score in experiment [4]; 0.402 E-score in experiment [5]; 0.274 E-score in experiment [6]. The binding signal in [7] was 0.193 E-score; in [8], 0.253 E-score; in experiment [9], 0.252 E-score; in [10], 0.209 E-score.

As for AACACGCA, the binding signal in [1] is 0.469 E-score; in experiment [2] it was 0.415 E-score; in [3], 0.345 E-score; in experiment [4], 0.315 E-score; in experiment [5] it was 0.477 E-score; in experiment [6], 0.386 E-score. In addition, the binding signal was 0.263 E-score in experiment [7], 0.335 E-score in experiment [8], 0.346 E-score in experiment [9] and 0.34 E-score in [10].

With ACACGCGA, the binding signal was 0.461 E-score in [1]; 0.125 E-score in experiment [11]; 0.478 E-score in experiment [5]; 0.147 E-score in experiment [6]; 0.212 E-score in [7]; 0.309 E-score in experiment [8]. Besides, the binding signal was 0.0551 E-score in experiment [9] and 0.124 E-score in experiment [10].

As for ATGCCGTG, the binding signal was 0.417 E-score in experiment [1]; 0.453 E-score in experiment [2]; 0.418 E-score in [3]; 0.35 E-score in experiment [4]; 0.443 E-score in experiment [5]; 0.397 E-score in experiment [6]. The binding signal in [8] was 0.111 E-score; in [9], 0.399 E-score; in [10], 0.447 E-score.
